Assay in all cases: DAPPL (digital affinity profiling via proximity ligation, sequencing); 10 mM Tris-HCl pH 7.5, 50 mM NaCl, 1 mM DTT, 4% glycerol, room temperature, 30 min; GST-TFs on glutathione beads, 16-mer random dsDNA library, 0.1% formaldehyde crosslink after washing; high values mean tight binding
Assay [1] addresses T1, FEV (Homo sapiens, UniProt Q99581 1-238).
T1 sequence: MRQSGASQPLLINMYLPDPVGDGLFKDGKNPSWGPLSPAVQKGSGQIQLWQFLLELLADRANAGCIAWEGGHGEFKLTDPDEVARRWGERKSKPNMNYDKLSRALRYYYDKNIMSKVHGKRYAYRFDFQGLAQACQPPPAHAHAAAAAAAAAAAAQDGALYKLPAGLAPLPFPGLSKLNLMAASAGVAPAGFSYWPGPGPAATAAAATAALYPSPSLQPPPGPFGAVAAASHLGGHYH
Conditions: protein: recombinant; tags: N-terminal GST; dsDNA, one strand shown. The method in brief: (§1)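 A tag-only sample was pooled with DNA-barcoded human transcription factors that had been expressed in yeast as GST fusions and captured on glutathione beads. The pools were incubated for 30 min at room temperature with 200 nmole of a random double-stranded 16-mer DNA library in Tris/NaCl/DTT/glycerol buffer, then washed, crosslinked with 0.1% formaldehyde, proximity-ligated (BsaI/T4 ligase, 1 h, 37 °C), PCR-amplified and sequenced on an Illumina NextSeq500. Binding signal is each hexamer's read frequency for a factor divided by its frequency for the tag-only sample.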

The target of assay [2] is ETV5 (Homo sapiens, UniProt P41161 1-510). As to conditions: protein: recombinant; tags: N-terminal GST; dsDNA, one strand shown. An outline of the steps:
as §1

Assay [3] addresses HSF1 (Homo sapiens, UniProt Q00613 1-529). As to conditions: protein: recombinant; tags: N-terminal GST; chain copies: 3; dsDNA, one strand shown. An outline of the steps:
as §1

Assay [4] concerns the target T2, SPIC (Homo sapiens, UniProt Q8N5J4 1-248).
T2 sequence: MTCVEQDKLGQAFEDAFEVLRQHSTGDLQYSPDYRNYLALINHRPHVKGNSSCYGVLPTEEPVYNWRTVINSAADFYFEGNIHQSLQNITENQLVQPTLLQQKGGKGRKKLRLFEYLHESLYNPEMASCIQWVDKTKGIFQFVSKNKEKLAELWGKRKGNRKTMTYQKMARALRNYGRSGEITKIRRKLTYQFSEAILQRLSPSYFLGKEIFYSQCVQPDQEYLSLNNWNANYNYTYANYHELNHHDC
As to conditions: protein: recombinant; tags: N-terminal GST; dsDNA, one strand shown. An outline of the steps: as §1

In assay [5] the target is ELF4 (Homo sapiens, UniProt Q99607 1-663). Conditions: protein: recombinant; tags: N-terminal GST; dsDNA, one strand shown. An outline of the steps:
as §1

The target in assay [6] is T3, ELK4 (Homo sapiens, UniProt P28324-2 1-405).
T3 sequence: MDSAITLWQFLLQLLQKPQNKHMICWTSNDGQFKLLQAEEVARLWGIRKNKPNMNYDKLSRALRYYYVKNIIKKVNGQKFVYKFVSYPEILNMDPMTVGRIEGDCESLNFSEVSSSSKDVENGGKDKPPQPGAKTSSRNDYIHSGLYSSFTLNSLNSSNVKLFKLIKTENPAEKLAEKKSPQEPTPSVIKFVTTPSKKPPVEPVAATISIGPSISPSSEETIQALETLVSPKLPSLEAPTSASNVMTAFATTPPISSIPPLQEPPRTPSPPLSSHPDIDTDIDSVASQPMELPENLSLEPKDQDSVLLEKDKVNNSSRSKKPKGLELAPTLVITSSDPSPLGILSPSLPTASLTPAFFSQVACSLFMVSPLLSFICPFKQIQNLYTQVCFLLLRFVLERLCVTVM
As to conditions: protein: recombinant; tags: N-terminal GST; dsDNA, one strand shown. The method in brief: as §1

Assay [7] has as its target T4, ETV2 (Homo sapiens, UniProt O00321 1-342).
T4 sequence: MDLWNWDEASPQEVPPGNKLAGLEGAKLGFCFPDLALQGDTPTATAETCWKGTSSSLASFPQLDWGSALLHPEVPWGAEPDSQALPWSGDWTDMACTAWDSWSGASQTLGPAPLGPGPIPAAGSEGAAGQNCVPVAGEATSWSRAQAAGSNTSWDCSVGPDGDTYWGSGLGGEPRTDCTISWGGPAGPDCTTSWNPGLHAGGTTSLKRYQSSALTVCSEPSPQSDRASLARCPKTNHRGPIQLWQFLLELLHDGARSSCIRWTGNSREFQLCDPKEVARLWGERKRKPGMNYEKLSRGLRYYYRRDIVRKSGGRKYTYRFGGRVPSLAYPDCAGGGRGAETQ
Conditions: protein: recombinant; tags: N-terminal GST; dsDNA, one strand shown. An outline of the steps:
as §1

Assay [8] addresses T5, ELF3 (Homo sapiens, UniProt P78545 1-371).
T5 sequence: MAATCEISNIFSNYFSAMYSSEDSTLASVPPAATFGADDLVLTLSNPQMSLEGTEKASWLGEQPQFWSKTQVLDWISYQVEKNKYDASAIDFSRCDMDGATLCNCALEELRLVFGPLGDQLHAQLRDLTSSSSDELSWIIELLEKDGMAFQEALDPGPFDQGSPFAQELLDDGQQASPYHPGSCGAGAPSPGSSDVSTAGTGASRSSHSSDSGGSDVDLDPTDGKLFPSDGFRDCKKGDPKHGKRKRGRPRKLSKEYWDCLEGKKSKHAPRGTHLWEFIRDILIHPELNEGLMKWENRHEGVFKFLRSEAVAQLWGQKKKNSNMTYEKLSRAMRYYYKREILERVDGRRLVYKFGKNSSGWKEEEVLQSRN
As to conditions: protein: recombinant; tags: N-terminal GST; dsDNA, one strand shown. An outline of the steps:
as §1

Assay [9] deals with CRX (Homo sapiens, UniProt O43186 1-299). As to conditions: protein: recombinant; tags: N-terminal GST; dsDNA, one strand shown. The method in brief:
as §1

In assay [10] the target is ETV1 (Homo sapiens, UniProt P50549 1-477). As to conditions: protein: recombinant; tags: N-terminal GST; dsDNA, one strand shown. The method in brief:
as §1

Assay [11] concerns the target T6, ERF (Homo sapiens, UniProt P50548 1-548).
T6 sequence: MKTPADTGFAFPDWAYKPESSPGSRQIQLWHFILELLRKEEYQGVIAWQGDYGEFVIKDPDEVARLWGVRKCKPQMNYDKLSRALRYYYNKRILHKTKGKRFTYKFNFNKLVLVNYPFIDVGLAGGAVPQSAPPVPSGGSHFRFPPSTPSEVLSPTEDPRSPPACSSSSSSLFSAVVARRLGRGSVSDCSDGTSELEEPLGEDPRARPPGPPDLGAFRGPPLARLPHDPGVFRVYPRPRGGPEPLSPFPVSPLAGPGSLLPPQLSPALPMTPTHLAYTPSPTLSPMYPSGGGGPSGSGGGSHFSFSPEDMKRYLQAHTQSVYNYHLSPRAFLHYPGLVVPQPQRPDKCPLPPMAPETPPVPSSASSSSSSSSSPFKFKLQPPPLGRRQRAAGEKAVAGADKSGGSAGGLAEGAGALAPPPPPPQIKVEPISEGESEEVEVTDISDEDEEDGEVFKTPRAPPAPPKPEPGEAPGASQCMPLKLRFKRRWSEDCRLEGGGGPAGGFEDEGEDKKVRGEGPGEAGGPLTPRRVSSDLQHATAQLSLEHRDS
Conditions: protein: recombinant; tags: N-terminal GST; dsDNA, one strand shown. An outline of the steps:
as §1

Assay [12] concerns the target T7, ETV3L (Homo sapiens, UniProt Q6ZN32 1-361).
T7 sequence: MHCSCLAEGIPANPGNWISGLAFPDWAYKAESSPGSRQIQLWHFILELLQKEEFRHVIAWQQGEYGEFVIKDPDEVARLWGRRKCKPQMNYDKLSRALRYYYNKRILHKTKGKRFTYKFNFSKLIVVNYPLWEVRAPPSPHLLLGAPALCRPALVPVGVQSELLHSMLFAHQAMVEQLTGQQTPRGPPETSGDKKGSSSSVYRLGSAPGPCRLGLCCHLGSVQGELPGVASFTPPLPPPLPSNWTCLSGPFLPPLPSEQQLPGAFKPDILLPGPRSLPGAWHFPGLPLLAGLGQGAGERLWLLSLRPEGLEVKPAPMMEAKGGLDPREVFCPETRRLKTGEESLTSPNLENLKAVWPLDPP
Conditions: protein: recombinant; tags: N-terminal GST; dsDNA, one strand shown. An outline of the steps:
as §1

For assay [13], the target named is T8, ETS2 (Homo sapiens, UniProt P15036 1-469).
T8 sequence: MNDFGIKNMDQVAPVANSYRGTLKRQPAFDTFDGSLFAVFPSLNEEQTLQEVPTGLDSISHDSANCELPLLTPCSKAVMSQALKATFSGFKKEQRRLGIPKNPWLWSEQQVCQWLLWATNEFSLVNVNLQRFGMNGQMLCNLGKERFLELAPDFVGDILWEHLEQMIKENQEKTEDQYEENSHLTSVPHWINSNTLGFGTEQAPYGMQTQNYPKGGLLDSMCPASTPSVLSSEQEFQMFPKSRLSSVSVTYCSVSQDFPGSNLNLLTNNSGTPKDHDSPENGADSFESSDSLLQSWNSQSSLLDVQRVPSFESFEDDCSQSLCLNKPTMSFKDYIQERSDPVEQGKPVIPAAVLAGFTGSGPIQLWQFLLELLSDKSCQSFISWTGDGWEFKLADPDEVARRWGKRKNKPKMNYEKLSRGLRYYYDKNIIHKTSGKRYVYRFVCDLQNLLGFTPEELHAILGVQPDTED
Conditions: protein: recombinant; tags: N-terminal GST; dsDNA, one strand shown. The method in brief:
as §1

Assay [14] has as its target T9, SPDEF (Homo sapiens, UniProt O95238 1-335).
T9 sequence: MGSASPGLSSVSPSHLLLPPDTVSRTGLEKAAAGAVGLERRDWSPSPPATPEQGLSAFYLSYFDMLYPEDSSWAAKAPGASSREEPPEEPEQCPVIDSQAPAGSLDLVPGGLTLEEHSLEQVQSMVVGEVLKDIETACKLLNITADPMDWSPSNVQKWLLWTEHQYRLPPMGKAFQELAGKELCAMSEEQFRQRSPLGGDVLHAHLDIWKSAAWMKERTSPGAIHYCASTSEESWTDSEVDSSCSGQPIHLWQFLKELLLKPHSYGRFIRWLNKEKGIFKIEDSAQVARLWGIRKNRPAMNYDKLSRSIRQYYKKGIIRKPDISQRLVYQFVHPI
As to conditions: protein: recombinant; tags: N-terminal GST; dsDNA, one strand shown. An outline of the steps: as §1

For assay [15], the target named is T10, ETV7 (Homo sapiens, UniProt Q9Y603 1-341).
T10 sequence: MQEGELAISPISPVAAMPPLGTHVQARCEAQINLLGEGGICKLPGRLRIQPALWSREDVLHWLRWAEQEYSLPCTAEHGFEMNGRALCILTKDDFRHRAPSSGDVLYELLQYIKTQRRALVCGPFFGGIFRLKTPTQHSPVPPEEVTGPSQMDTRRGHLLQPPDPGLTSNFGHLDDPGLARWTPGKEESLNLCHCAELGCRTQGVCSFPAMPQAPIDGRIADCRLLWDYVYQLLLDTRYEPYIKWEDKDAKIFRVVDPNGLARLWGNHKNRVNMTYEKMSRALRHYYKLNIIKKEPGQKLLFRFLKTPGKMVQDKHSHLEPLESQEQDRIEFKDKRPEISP
Conditions: protein: recombinant; tags: N-terminal GST; dsDNA, one strand shown. The method in brief: as §1

The target of assay [16] is T11, ELF5 (Homo sapiens, UniProt Q9UKW6-2 1-255).
T11 sequence: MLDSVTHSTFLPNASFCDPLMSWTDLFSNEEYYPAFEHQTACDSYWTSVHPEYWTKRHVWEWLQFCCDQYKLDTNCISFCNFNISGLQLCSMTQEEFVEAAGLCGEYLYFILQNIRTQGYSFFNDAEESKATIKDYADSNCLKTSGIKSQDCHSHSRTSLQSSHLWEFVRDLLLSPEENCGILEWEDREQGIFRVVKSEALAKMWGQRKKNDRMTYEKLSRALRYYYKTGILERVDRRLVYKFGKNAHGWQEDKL
Conditions: protein: recombinant; tags: N-terminal GST; dsDNA, one strand shown. The method in brief:
as §1

The target in assay [17] is T12, ETV3 (Homo sapiens, UniProt P41162-2 1-143).
T12 sequence: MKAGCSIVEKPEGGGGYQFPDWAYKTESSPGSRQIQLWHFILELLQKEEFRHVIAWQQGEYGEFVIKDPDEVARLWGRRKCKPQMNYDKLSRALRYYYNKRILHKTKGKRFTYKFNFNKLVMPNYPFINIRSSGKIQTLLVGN
As to conditions: protein: recombinant; tags: N-terminal GST; dsDNA, one strand shown. The method in brief:
as §1

Assay [18] has as its target ETV6 (Homo sapiens, UniProt P41212 1-452). As to conditions: protein: recombinant; tags: N-terminal GST; dsDNA, one strand shown. An outline of the steps: as §1

ETV6, sequence (P41212 whole entry): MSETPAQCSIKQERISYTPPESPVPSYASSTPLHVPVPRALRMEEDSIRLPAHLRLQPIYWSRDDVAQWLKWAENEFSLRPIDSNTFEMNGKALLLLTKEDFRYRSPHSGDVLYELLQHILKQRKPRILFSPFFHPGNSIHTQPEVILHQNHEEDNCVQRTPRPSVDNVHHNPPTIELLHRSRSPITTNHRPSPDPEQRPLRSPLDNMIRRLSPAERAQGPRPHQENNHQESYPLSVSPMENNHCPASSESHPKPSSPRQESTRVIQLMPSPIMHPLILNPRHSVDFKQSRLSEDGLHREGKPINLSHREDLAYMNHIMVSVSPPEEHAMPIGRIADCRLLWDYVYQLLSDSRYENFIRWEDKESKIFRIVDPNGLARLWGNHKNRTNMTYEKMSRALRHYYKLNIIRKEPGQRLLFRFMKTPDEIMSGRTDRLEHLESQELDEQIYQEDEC
ETV5, sequence (P41161 whole entry): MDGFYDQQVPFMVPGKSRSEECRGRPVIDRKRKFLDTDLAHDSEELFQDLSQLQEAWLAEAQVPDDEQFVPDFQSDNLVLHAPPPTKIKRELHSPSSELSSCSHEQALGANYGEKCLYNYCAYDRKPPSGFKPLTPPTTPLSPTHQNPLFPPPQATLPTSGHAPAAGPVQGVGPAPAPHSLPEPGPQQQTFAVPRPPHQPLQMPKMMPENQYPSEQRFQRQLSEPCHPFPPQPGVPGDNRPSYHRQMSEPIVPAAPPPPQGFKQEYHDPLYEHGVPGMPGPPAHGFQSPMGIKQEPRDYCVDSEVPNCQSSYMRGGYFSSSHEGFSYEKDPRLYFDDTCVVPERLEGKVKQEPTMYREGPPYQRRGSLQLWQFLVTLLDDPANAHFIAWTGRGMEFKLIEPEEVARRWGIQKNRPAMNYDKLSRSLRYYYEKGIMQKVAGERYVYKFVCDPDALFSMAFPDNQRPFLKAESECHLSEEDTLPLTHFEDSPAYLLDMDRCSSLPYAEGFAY
HSF1, sequence (Q00613 whole entry): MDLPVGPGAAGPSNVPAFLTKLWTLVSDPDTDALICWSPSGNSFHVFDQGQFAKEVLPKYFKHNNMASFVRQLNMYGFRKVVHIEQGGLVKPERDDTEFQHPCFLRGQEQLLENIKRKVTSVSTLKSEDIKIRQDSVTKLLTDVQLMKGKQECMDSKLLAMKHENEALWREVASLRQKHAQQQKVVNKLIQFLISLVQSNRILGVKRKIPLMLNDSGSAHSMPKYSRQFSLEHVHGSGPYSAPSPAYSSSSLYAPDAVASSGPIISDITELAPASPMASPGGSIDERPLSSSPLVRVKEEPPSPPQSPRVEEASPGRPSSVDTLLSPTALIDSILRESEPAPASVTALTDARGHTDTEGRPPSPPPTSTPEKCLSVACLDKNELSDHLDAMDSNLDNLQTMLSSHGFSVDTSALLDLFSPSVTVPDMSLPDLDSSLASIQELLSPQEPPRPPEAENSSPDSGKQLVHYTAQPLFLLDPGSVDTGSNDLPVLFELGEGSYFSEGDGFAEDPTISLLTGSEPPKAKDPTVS
CRX, sequence (O43186 whole entry): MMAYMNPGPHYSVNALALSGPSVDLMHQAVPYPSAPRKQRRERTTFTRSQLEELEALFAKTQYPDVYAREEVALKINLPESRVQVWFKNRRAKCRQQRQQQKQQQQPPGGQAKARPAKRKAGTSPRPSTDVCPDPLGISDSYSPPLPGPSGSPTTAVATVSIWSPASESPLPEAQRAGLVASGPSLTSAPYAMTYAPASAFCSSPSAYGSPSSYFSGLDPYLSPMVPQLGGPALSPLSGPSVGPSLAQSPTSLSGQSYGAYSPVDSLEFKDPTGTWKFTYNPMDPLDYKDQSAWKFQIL
ELF4, sequence (Q99607 whole entry): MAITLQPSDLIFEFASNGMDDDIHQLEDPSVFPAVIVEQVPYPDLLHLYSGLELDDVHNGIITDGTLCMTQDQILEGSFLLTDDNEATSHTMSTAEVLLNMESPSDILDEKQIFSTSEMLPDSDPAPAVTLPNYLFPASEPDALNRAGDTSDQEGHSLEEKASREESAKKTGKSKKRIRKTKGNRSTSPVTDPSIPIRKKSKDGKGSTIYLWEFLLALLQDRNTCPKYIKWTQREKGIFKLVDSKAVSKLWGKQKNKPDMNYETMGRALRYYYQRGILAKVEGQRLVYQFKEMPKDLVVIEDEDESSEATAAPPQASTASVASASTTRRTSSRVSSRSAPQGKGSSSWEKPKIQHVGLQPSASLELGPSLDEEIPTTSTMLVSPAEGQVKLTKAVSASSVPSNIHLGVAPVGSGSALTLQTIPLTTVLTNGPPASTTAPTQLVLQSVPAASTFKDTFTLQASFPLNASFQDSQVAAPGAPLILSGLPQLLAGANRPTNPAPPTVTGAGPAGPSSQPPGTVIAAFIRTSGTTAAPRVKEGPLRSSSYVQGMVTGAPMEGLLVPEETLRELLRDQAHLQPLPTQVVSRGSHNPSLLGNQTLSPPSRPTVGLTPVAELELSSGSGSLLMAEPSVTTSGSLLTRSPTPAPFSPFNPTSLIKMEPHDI
ETV1, sequence (P50549 whole entry): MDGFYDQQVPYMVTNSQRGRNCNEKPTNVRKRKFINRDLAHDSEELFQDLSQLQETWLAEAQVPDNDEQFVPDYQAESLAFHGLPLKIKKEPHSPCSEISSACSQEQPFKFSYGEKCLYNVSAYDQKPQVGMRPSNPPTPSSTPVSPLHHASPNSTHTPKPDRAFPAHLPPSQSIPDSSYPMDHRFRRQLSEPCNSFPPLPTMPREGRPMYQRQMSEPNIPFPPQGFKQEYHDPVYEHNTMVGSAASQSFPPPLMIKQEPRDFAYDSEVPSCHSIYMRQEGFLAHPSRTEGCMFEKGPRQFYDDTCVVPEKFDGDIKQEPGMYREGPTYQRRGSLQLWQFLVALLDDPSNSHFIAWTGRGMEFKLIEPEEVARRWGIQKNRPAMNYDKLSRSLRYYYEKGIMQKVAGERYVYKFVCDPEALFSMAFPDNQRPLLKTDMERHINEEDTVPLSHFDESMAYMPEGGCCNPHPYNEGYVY

With GTAAAA, the binding signal was 1.07 fold enrichment (6-mer frequency, TF over GST control) in assay [1]; 1.19 fold enrichment (6-mer frequency, TF over GST control) in assay [2]; 1.11 fold enrichment (6-mer frequency, TF over GST control) in assay [3]; 1.13 fold enrichment (6-mer frequency, TF over GST control) in [4]; 1.14 fold enrichment (6-mer frequency, TF over GST control) in assay [5]; 1.02 fold enrichment (6-mer frequency, TF over GST control) in assay [6]. Moreover, the binding signal in [7] is 1.21 fold enrichment (6-mer frequency, TF over GST control); in assay [8], 1.13 fold enrichment (6-mer frequency, TF over GST control); in assay [9] it was 1.03 fold enrichment (6-mer frequency, TF over GST control); in assay [10], 1.06 fold enrichment (6-mer frequency, TF over GST control); in assay [11], 1.13 fold enrichment (6-mer frequency, TF over GST control); in assay [12], 1.14 fold enrichment (6-mer frequency, TF over GST control). In addition, the binding signal was 1.13 fold enrichment (6-mer frequency, TF over GST control) in assay [13]; 1.09 fold enrichment (6-mer frequency, TF over GST control) in assay [14]; 1.18 fold enrichment (6-mer frequency, TF over GST control) in assay [15]; 1.18 fold enrichment (6-mer frequency, TF over GST control) in [16]; 1.16 fold enrichment (6-mer frequency, TF over GST control) in assay [17]; 1.14 fold enrichment (6-mer frequency, TF over GST control) in [18].

The record behind these values is article PMC7862700, “An all-to-all approach to the identification of sequence-specific readers for epigenetic DNA modifications on cytosine”.
